This note sets out measurements from PubChem BioAssay (Tox21).

The nature of test [1]: qHTS assay to identify small molecule agonists of H2AX (AID 1224845; active = well fitted activation curve with a large enough effect in the signal ratio in the repeat runs, not every such curve was filed as active; the % refers to the signal ratio). The gist of the method: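 Phospho-H2AX Ser139 measured by HTRF (ex 320 nm; em 665 and 620 nm) after 24 hr antibody incubation. Compounds, 15 concentrations, 0.76% DMSO, were applied to CHO-K1 cells for 3hr at 37C before lysis.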
Test [2] can be described thus: qHTS assay to identify small molecule agonists of the hypoxia (HIF-1) signaling pathway (AID 1224846; active = well fitted activation curve with a large enough effect in the signal ratio in the repeat runs, not every such curve was filed as active; the % refers to the signal ratio). The gist of the method:
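HRE-bla ME-180 beta-lactamase reporter cells in medium with 0.5% dialyzed FBS, pre-incubated 5 h then exposed to compounds 17 h at 37C, 5% CO2; reporter induction read with CCF4-AM FRET substrate.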
Background: qHTS replaces the single test concentration by a dilution series.

Test [3] is described as follows: qHTS assay to identify small molecule agonists of H2AX - cell viability counter screen (AID 1224847; calls by dose curve; also: nearly all actives have a fitted effect of over 30% in size; also: potency is read from the fitted curve at half-maximal effect). The gist of the method: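 Read-out: CellTiter-Glo luminescence, 30 min RT. Cells: wild-type CHO-K1, 1000/well, 10% FBS, plated overnight at 37C. Treatment: 15 concentrations, 3 hr, 37C, 0.76% DMSO.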
Test [4] can be described thus: qHTS assay to identify small molecule antagonists of the estrogen related receptor (ERR) signaling pathway from Tox21 library (AID 1224848). Also: nearly all actives have a fitted effect of over 50% in size. Also: potency is read from the fitted curve at half-maximal effect. The essentials:
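Reading was by luminescence 30 min after ONE-Glo addition. Before that, ERR cells at 2,000 per well had rested 6 h at 37 C/5% CO2 and then received pin-tooled compounds in DMSO for 18 h at 37 C.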

A short description of test [5]: qHTS assay to identify small molecule agonists of the estrogen related receptor (ERR) signaling pathway from Tox21 library (AID 1224849; calls by dose curve; also: nearly all actives have a fitted effect of over 15% in size). Conditions: ERR reporter cell line, ONE-Glo luciferase, 18 h; at 92.4 µM (top of the series) unless noted. The gist of the method: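 ERR reporter cells (NTP line) pre-incubated 6 hours at 37 C, then exposed to compounds for 18 hours at 37 C. ONE-Glo luciferase luminescence was read after 30 minutes at room temperature.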

A short description of test [6]: qHTS RealTime-Glo MT Cell Viability Assay in HepG2 cells - 24 hour (AID 1224867). Also: nearly all actives have a fitted effect of over 50% in size. The essentials: (§1)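 Tox21 10K library screened in qHTS format on HepG2 cells carrying RealTime-Glo reagents. Compounds were added after a 5 h preincubation, and the luminescent signal from continuous culture was measured repeatedly during 40 h treatment.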
Test [7] is described as follows: qHTS RealTime-Glo MT Cell Viability Assay in HEK293 cells - 32 hour (AID 1224868). Also: nearly all actives have a fitted effect of over 50% in size. Also: potency is read from the fitted curve at half-maximal effect. The gist of the method:
(§2)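 Luminescence generated by NanoLuc from substrate produced by living HEK293 cells served as the viability signal. Each value reflects the reading at its stated time point during continuous 40 h compound exposure at 37 C.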

Test [8] can be described thus: A CellTox Green Cytotoxicity Assay to monitor cytotoxicity in HEK293 cells - 0 hour (AID 1224869). Also: nearly all actives have a fitted effect of over 50% in size. The essentials:
(§3)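 HEK293 cells, 600/well, were preincubated 5 hours and then exposed to compounds at 37 C for up to 40 hours. A cell-impermeant cyanine dye staining dead-cell DNA was read by fluorescence at 0, 8, 16, 24, 32 and 40 h time points.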

Test [9] is described as follows: qHTS RealTime-Glo MT Cell Viability Assay in HepG2 cells - 40 hour (AID 1224870). Also: nearly all actives have a fitted effect of over 50% in size. The gist of the method: (§4)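 Real-time viability: cells seeded at 600 per well together with NanoLuc and cell-permeant prosubstrate, compounds added after 5 h incubation. Luminescence tracked at 0, 8, 16, 24, 32 and 40 h of exposure.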
Test [10] can be described thus: A CellTox Green Cytotoxicity Assay to monitor cytotoxicity in HEK293 cells - 40 hour (AID 1224871). Also: nearly all actives have a fitted effect of over 45% in size. The gist of the method: as §3
Test [11] can be described thus: qHTS RealTime-Glo MT Cell Viability Assay in HEK293 cells - 16 hour (AID 1224872). Also: nearly all actives have a fitted effect of over 50% in size. Also: potency is read from the fitted curve at half-maximal effect. The essentials: as §2
Test [12] can be described thus: qHTS RealTime-Glo MT Cell Viability Assay in HepG2 cells - 8 hour (AID 1224873). Also: nearly all actives have a fitted effect of over 55% in size. The essentials: as §4
The nature of test [13]: qHTS RealTime-Glo MT Cell Viability Assay in HEK293 cells - 40 hour (AID 1224874). Also: nearly all actives have a fitted effect of over 50% in size. Also: potency is read from the fitted curve at half-maximal effect. Conditions: RealTime-Glo luminescence; max response: active compounds read low. The essentials: (§5)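 600 cells/well were plated with the nonlytic NanoLuc/prosubstrate reagent, pre-incubated 5 h, then given 23 nL of compound in DMSO. Incubation at 37 C for 40 h, with luminescence from viable-cell-reduced substrate read repeatedly from 0 h.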

Test [14] is described as follows: A CellTox Green Cytotoxicity Assay to monitor cytotoxicity in HEK293 cells - 24 hour (AID 1224875). Also: nearly all actives have a fitted effect of over 45% in size. The essentials: as §3
Test [15] in a line: A CellTox Green Cytotoxicity Assay to monitor cytotoxicity in HepG2 cells - 16 hour (AID 1224876). Also: nearly all actives have a fitted effect of over 45% in size. Also: potency is read from the fitted curve at half-maximal effect. The gist of the method:
(§6)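 HepG2 cells, 600/well, preincubated 5 h with CellTox Green dye, then exposed to Tox21 compounds in DMSO at 37 C for up to 40 h. Dead-cell DNA fluorescence read at the indicated time point.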

Test [16] in a line: qHTS RealTime-Glo MT Cell Viability Assay in HepG2 cells - 32 hour (AID 1224877). Also: nearly all actives have a fitted effect of over 55% in size. The essentials:
as §1

Test [17] in a line: A CellTox Green Cytotoxicity Assay to monitor cytotoxicity in HepG2 cells - 24 hour (AID 1224878). Also: nearly all actives have a fitted effect of over 45% in size. The essentials:
as §6

A short description of test [18]: A CellTox Green Cytotoxicity Assay to monitor cytotoxicity in HepG2 cells - 40 hour (AID 1224879). Also: nearly all actives have a fitted effect of over 40% in size. Also: potency is read from the fitted curve at half-maximal effect. The essentials:
as §6

Test [19] can be described thus: qHTS RealTime-Glo MT Cell Viability Assay in HEK293 cells - 0 hour (AID 1224880). The essentials:
as §5

The nature of test [20]: A CellTox Green Cytotoxicity Assay to monitor cytotoxicity in HEK293 cells - 32 hour (AID 1224881). Also: nearly all actives have a fitted effect of over 40% in size. The gist of the method:
as §3

Unmarked numbers belong to inactive results. Inconclusive results are not listed. Active and inactive are the calls of the source. Unless noted, calls follow the shape of the dose curve; as a rule, active = well fitted curve in the direction sought with a large enough effect in the repeat runs; inconclusive = weak or mixed curves; inactive = no such curve, though single readings can be large; an effect the other way counts as inactive or inconclusive.
% is scaled to controls: 0 for no effect and ±100 for the full control effect.

As for `N#Cc1ccc(Cl)cc1`, the Potency result in test [1], in test [3], in test [4], in [6], in [7] and in [8] was “inactive” each time. Further, the Potency entry in test [9], in [10], in [11], in test [12], in test [14] and in test [15] was “inactive” throughout. Further, the Potency entry in test [16], in [17], in [18], in [19] and in test [20] was “inactive” each time. The compound was called inactive in test [2]. The activity change, positive = activation in test [5] was 0.802%. Also, the max response in test [13] was 2.27%.
Regarding `CC1(C)CCC(Cc2ccc(Cl)cc2)C1(O)Cn1cncn1` (centres undefined), the Potency entry in test [1], in [6], in test [8], in test [9], in test [14] and in [16] was “inactive” throughout. Besides, the Potency result in test [19] and in [20] was “inactive” in each case. In addition, in test [2], the result was inactive. For the same compound, the Potency is 101 µM (active) in test [3]; 30.6 µM (active) in test [4]; 24.5 µM (active) in [7]; 24.5 µM (active) in test [11]; 24.5 µM (active) in [13]; 54.9 µM (active) in test [15]. Further, the Potency in [18] is 54.9 µM (active). For the same compound, in test [5], the activity change, positive = activation is -53.4%.
Turning to `C[C@H]1CNCCc2ccc(Cl)cc21`, the Potency entry in test [1], in test [3], in [4], in test [6], in [7] and in [8] was “inactive” each time. The Potency entry in test [9], in test [10], in test [11], in [12], in test [14] and in test [15] was “inactive” in each case. Further, the Potency result in test [16], in [17], in [18], in test [19] and in test [20] was “inactive” in each case. In test [2], the result was inactive. In addition, in [5], the activity change, positive = activation was -0.2% [at 42.5 µM]. For the same compound, in test [13], the max response was -6.61%.
For the compound `COCC(C)N(C(=O)CCl)c1c(C)csc1C` (centres undefined), the Potency entry in test [1], in test [3], in test [6], in [7], in test [8] and in test [9] was “inactive” each time. In addition, the Potency entry in test [10], in test [11], in [12], in test [14], in test [15] and in test [16] was “inactive” each time. The Potency result in test [17] and in test [19] was “inactive” in each case. In addition, the call in [2] was inactive. Moreover, the Potency in [4] was 27.3 µM (active). Moreover, the activity change, positive = activation in test [5] is -54.8%. Besides, the max response in test [13] is 17.2%.
For the compound `COc1cc(Cl)c(OC)cc1Cl`, the Potency result in test [1], in test [3], in test [4], in [6], in test [7] and in test [8] was “inactive” each time. The Potency result in [9], in test [10], in test [11], in [12], in test [14] and in test [15] was “inactive” each time. Moreover, the Potency result in test [16], in [17], in test [18], in [19] and in [20] was “inactive” each time. For the same compound, in [2], the outcome was inactive. Moreover, the activity change, positive = activation in test [5] is 0.702%. In addition, the max response in test [13] is 1.87%.
Consider `CCCCN=C=O`, for which the Potency entry in [1], in [3], in test [4], in test [6], in [7] and in test [8] was “inactive” each time. In addition, the Potency result in [9], in test [10], in test [11], in test [12], in test [14] and in test [15] was “inactive” in each case. In addition, the Potency entry in test [16], in test [17], in test [18] and in [19] was “inactive” in each case. The compound was classed as inactive in [2]. For the same compound, the activity change, positive = activation in test [5] is 1.38%. The max response in test [13] is 2.49%.
`C[N+](C)(C)CCCl`: the Potency result in test [1], in [3], in test [4], in [6], in [7] and in test [8] was “inactive” in each case. The Potency entry in test [9], in test [10], in test [11], in test [12], in test [14] and in test [15] was “inactive” in each case. In addition, the Potency result in [16], in [17], in [18], in [19] and in [20] was “inactive” in each case. Moreover, the result in test [2] was inactive. For the same compound, in test [5], the activity change, positive = activation is 3.38%. The max response in [13] was 21.2%.
